Our source for the efficacy, outcome and AC50 values is PubChem BioAssay (NCATS).

SMILES strings stand for the structures. Several values for one entry are separate records, joined by “and”; a condition that tells them apart may be missing. Identical values can stand only once. Values without a mark were called inactive. For part of these data: Entries with a potency or affinity are not part of this list. Some structures have more than one record in an assay (separate samples or runs), and their calls can disagree. Activity calls are given as the source filed them.

The conditions of experiment [1]: Ebola virus entry assay, green fluorescence channel.
The conditions of experiment [2]: Ebola virus entry assay, blue channel fluorescence.
The conditions of experiment [3]: Ebola virus entry assay, ratio channel.
For experiment [4] the following is noted: Ebola virus entry assay, green channel fluorescence.
For experiment [5] the following is noted: Ebola virus entry assay, reporter ratio channel; AC50: Channel type: primary unless noted; outcome: Channel type: primary unless noted.
For experiment [6] the following is noted: Ebola virus entry assay, blue channel (ratio component).
For experiment [7] the following is noted: Ebola virus entry assay, green fluorescence channel. The source holds these as a separate data set.
The conditions of experiment [8]: Ebola virus entry assay, ratio channel readout.
For experiment [9] the following is noted: Ebola virus entry assay, blue channel fluorescence. This is another data set of the same source.
Wherever efficacy is given: 0% is about no effect.

Regarding `CCCCOCCOCCOCc1cc2c(cc1CCC)OCO2`, the efficacy in experiment [1] was -21%. The compound was classed as inactive in experiment [2], in [3], in experiment [4], in experiment [5] and in experiment [6].

The AC50 is the midpoint of the concentration-response curve, whichever way the signal moves. As to `CCCCCCC[N+](CC)(CC)CCCCc1ccc(Cl)cc1`, in [1], the efficacy was 30.3%. In addition, the AC50 in experiment [2] and in experiment [5] was 39.8 µM (active) in each case. Moreover, the outcome in experiment [3] was inactive.

In the case of `C=CC(=O)Nc1cc2c(Nc3ccc(F)c(Cl)c3)ncnc2cc1OCCCN1CCOCC1`, the efficacy in experiment [1] is 99.2%. Moreover, the AC50 in [2] is 3.16 µM (active); in experiment [3], 2.82 µM (active); in experiment [5], 2.82 µM (active).

For `C=C(C)[C@H]1Cc2c(ccc3c2O[C@@H]2COc4cc(OC)c(OC)cc4[C@@H]2C3=O)O1`, the efficacy in [1] is 120%. Moreover, the AC50 in experiment [2] was 10 µM (active); in [3] it was 8.91 µM (active); in experiment [5] it was 8.91 µM (active).

Regarding `CCn1cc(C(=O)O)c(=O)c2ccc(C)nc21`, in experiment [1], the efficacy is 67.7%. Besides, the compound was classed as inactive in [2], in [3] and in experiment [5].

For `COc1cc2c(N3CCN(C(=O)Nc4ccc(OC(C)C)cc4)CC3)ncnc2cc1OCCCN1CCCCC1`, in experiment [1], the efficacy was 52%. The AC50 was 11.2 µM (active) in experiment [2], 10 µM (active) in experiment [3] and 10 µM (active) in experiment [5].

For `CC(CCc1ccccc1)NC(C)C(O)c1ccc(O)cc1` (configuration not stated), in experiment [1], the efficacy is 36.4%. Moreover, the AC50 in [2], in experiment [3] and in experiment [5] was 35.5 µM (active) in each case.

As to `COC(=O)Nc1nc2ccc(C(=O)c3cccs3)cc2[nH]1`, in experiment [1], the efficacy was 64.8%. Also, the AC50 in experiment [2], in [3] and in experiment [5] was 0.708 µM (active) each time. In addition, the outcome in [5] is “inactive [Channel type: confirmation]”.

For the compound `O=c1[nH]c2ccccc2n1CCCN1CCC(n2c(=O)[nH]c3cc(Cl)ccc32)CC1`, the efficacy in experiment [1] was 125%. In addition, the results for the concentration at half-maximal activity (AC50) in [2], in [3] and in experiment [5] were 39.8 µM (active), 25.1 µM (active) and 25.1 µM (active), respectively.

For `O=c1c(O)c(-c2ccc(O)c(O)c2)oc2cc(O)cc(O)c12`, the efficacy in experiment [1] is -18.8%. In addition, the result in experiment [2], in experiment [4] and in experiment [6] was inactive.

With `COC(=O)Nc1nc2ccc(C(=O)C3CC3)cc2[nH]1`, the efficacy in experiment [1] was 69.7%. The AC50 in experiment [2] was 8.91 µM (active); in experiment [3], 7.94 µM (active); in experiment [5] it was 7.94 µM (active).

As for `Cc1ccc2c(c1)C1CN(C)CCC1N2` (configuration not stated), the efficacy in experiment [1] was 62.7%. Further, the AC50 in [2] is 17.8 µM (active); in experiment [3], 10 µM (active); in [5], 10 µM (active).

Consider `O=c1oc2ccccc2c(O)c1C(CC(O)c1ccc(-c2ccc(Br)cc2)cc1)c1ccccc1` (configuration not stated), for which the efficacy in experiment [1] was 92.1%. Moreover, the call in experiment [2], in [3], in experiment [5] and in experiment [6] was inactive.

Take `CC1(CN2CCC(n3c(=O)[nH]c4ccccc43)CC2)OCc2ccccc2-n2cccc21` (configuration not stated): the efficacy in [1] is 64.1%. Further, the AC50 is 20 µM (active) in [2], 15.8 µM (active) in experiment [3] and 15.8 µM (active) in experiment [5].

As to `CCCN1CCC[C@@H]2Cc3nc(N)ncc3C[C@H]21`, in experiment [1], the efficacy was 40.4%. Moreover, the AC50 in experiment [2] and in experiment [5] was 39.8 µM (active) throughout. In addition, in [3], the result was inactive.

For `COc1cccc2c1C(=O)c1c(O)c3c(c(O)c1C2=O)C[C@@](O)(C(=O)CO)C[C@@H]3O[C@H]1C[C@H](N)[C@H](O)[C@H](C)O1`, the efficacy in experiment [1] was 89.6%. The values for the AC50 in experiment [2], in [3] and in experiment [5] were 15.8 µM (active), 14.1 µM (active) and 14.1 µM (active), respectively.

As for `Oc1ccc(Cl)cc1Cc1ccccc1`, the efficacy in [1] is -105%. Besides, the AC50 is 20 µM (active) in experiment [2]; 10 µM (active) and 14.1 µM (active) in [3]; 10 µM (active) and 14.1 µM (active) in experiment [5].

Turning to `C#CCOC(C(=O)OCCN(C)C)(c1ccccc1)c1ccccc1`, the efficacy in experiment [1] is 46%. The AC50 is 12.6 µM (active) in experiment [2], 14.1 µM (active) in [3] and 14.1 µM (active) in experiment [5].

Consider `CCC1(C2=NCCN2)Cc2ccccc2O1` (configuration not stated), for which, in experiment [1], the efficacy was 28%. For the same compound, the compound was classed as inactive in experiment [2], in experiment [3], in [5] and in [6].

Consider `CCCCCCCCCCCCCCCC[N+](C)(C)CC`, for which, in [1], the efficacy was -76.8%. Also, the AC50 in experiment [2] was 25.1 µM (active); in experiment [3], 11.2 µM (active); in [5], 11.2 µM (active).

As to `COc1cc(Nc2c(C#N)cnc3cc(OCCCN4CCN(C)CC4)c(OC)cc23)c(Cl)cc1Cl`, the efficacy in experiment [1] is 56%. The concentration at half-maximal activity (AC50) was 2.82 µM (active) in experiment [2], 1.41 µM (active) in [3] and 1.41 µM (active) in experiment [5].

In the case of `Cc1cccc(C)c1NC(=O)CN1CCN(CCCC(c2ccc(F)cc2)c2ccc(F)cc2)CC1`, the efficacy in experiment [1] is 109%. Besides, the AC50 in [2], in experiment [3] and in [5] was 3.16 µM (active) each time.

In the case of `COc1cc([C@@H]2c3cc4c(cc3[C@H](O)[C@H]3COC(=O)[C@H]23)OCO4)cc(OC)c1OC`, in experiment [1], the efficacy is 25.2%. The half-maximal activity concentration (AC50) in [2] is 11.2 µM (active); in experiment [3] it was 5.01 µM (active); in [5], 5.01 µM (active).

As to `OC1(c2ccc(Cl)c(C(F)(F)F)c2)CCN(CCCC(c2ccc(F)cc2)c2ccc(F)cc2)CC1`, in experiment [1], the efficacy was -169%. Also, the AC50 in [2] is 5.01 µM (active); in experiment [3], 2.82 µM (active); in experiment [5] it was 2.82 µM (active).

Consider `c1ccc2c(c1)Nc1ccccc1S2`, for which the efficacy in experiment [1] was 4%. In addition, the compound was called inactive in [2], in experiment [3] and in [5].

As to `CN1C[C@H](CNC(=O)OCc2ccccc2)C[C@@H]2c3cccc4c3c(cn4C)C[C@H]21`, in [1], the efficacy is 74.4%. The AC50 in experiment [2] is 6.31 µM (active); in experiment [3] it was 3.98 µM (active); in experiment [5], 3.98 µM (active).

On to `CC1=C(/C=C/C(C)=C/C=C/C(C)=C/C(=O)Nc2ccc(O)cc2)C(C)(C)CCC1`, for which, in experiment [1], the efficacy is -119%. The AC50 in experiment [2] and in experiment [5] was 39.8 µM (active) throughout. Also, the result in [3] was inactive.

Turning to `CCCCC(CC)CN=C(N)NC(N)=NCCCCCCN=C(N)NC(N)=NCC(CC)CCCC` (configuration not stated), the efficacy in [1] is -201%. Further, the AC50 in [2] is 11.2 µM (active). The result in experiment [3] and in experiment [5] was inactive.

Turning to `CCCCCCCCCCCCCC[N+](C)(C)Cc1ccccc1`, in experiment [1], the efficacy was -210%. Moreover, the AC50 is 39.8 µM (active) in experiment [2], 25.1 µM (active) in [3] and 25.1 µM (active) in experiment [5].

With `Cn1c(CCCC(=O)O)nc2cc(N(CCCl)CCCl)ccc21`, the compound was classed as inactive in [7], in [8], in [2], in experiment [3], in experiment [4] and in experiment [9]. The outcome in experiment [5] and in experiment [6] was inactive.

Regarding `CC(C)C[C@H](NC(=O)[C@H](CCc1ccccc1)NC(=O)CN1CCOCC1)C(=O)N[C@@H](Cc1ccccc1)C(=O)N[C@@H](CC(C)C)C(=O)[C@@]1(C)CO1`, the efficacy in experiment [1] was -41%. Besides, the AC50 in experiment [2] was 0.316 µM (active); in experiment [3], 0.708 µM (active); in [5] it was 0.708 µM (active).

For `NC(=Nc1ccccc1)Nc1ccccc1`, in [1], the efficacy is -28.5%. Further, the values for the AC50 in [2] and in experiment [5] were 3.16 µM (active) and 31.6 µM (active), respectively. For the same compound, the outcome in [3] and in experiment [5] was inactive.

As for `CN1CC[C@H](c2c(O)cc(O)c3c(=O)cc(-c4ccccc4Cl)oc23)[C@H](O)C1`, the efficacy in [1] was 58.1%. Besides, the outcome in [2], in experiment [3], in experiment [5] and in experiment [6] was inactive.

As for `Cc1cc(OCCOCC[N+](C)(C)Cc2ccccc2)ccc1C(C)(C)CC(C)(C)C`, in [1], the efficacy is -204%. The figures for the AC50 in experiment [2], in experiment [3] and in [5] were 8.91 µM (active), 3.98 µM (active) and 3.98 µM (active), respectively.

Regarding `C[C@H]1O[C@@H](O[C@H]2[C@@H](O)C[C@H](O[C@H]3[C@@H](O)C[C@H](O[C@H]4CC[C@@]5(C)[C@H](CC[C@@H]6[C@@H]5CC[C@]5(C)[C@@H](C7=CC(=O)OC7)CC[C@]65O)C4)O[C@@H]3C)O[C@@H]2C)C[C@H](O)[C@@H]1O`, the efficacy in [1] is -46.6%. The AC50 is 1.41 µM (active) in experiment [2], 0.708 µM (active) in experiment [3] and 0.708 µM (active) in experiment [5].

Consider `Fc1ccc(C(OCCN2CCN(CCCc3ccccc3)CC2)c2ccc(F)cc2)cc1`, for which the efficacy in [1] was -187%. The AC50 in experiment [2] is 3.98 µM (active); in experiment [3], 2.82 µM (active); in experiment [5], 2.82 µM (active).

For `CN1C(=S)CN=C(c2ccccc2)c2cc(Cl)ccc21`, the efficacy in experiment [1] was 37%. The compound was called inactive in experiment [2], in experiment [3], in experiment [5] and in [6].

On to `COc1ccc(C(=O)c2c(C)n(CCN3CCOCC3)c3ccccc23)cc1`, for which the efficacy in [1] was -40.9%. Further, the AC50 in [2] is 39.8 µM (active); in experiment [5] it was 35.5 µM (active). Further, the outcome in experiment [3] was inactive.

Consider `O=C1NCN(c2ccccc2)C12CCN(CC1COc3ccccc3O1)CC2` (configuration not stated), for which the efficacy in [1] was -42.1%. The result in [2], in experiment [3], in [5] and in [6] was inactive.

With `Cc1ccc(-n2nc(C(C)(C)C)cc2NC(=O)Nc2ccc(OCCN3CCOCC3)c3ccccc23)cc1`, in experiment [1], the efficacy was 134%. For the same compound, the values for the AC50 in experiment [2], in [3] and in [5] were 25.1 µM (active), 20 µM (active) and 20 µM (active), respectively.

On to `CC(C)(C)CC(C)(C)c1ccc(O)cc1`, for which the efficacy in experiment [1] was -38.7%. Further, the AC50 in experiment [2] was 20 µM (active); in experiment [3], 17.8 µM (active) and 15.8 µM (active); in experiment [5], 17.8 µM (active) and 15.8 µM (active).
